How the values were obtained:
Experiment in all cases: PBM binding z-score (relative to random genomic background probes); higher = stronger binding; sequences stand for … in GC…GCGATTGACAGCGTAGAATGAAGG
[1] = system: FXR:RXRa (NR concentration 270 nM, RXRa partner concentration 90 nM)
Outline: (§1)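 Binding z-scores take random background probes as their reference. They come from custom Agilent 4×180K protein-binding microarrays incubated 1 h with ligand-free nuclear receptor dimers, with antibodies against each partner (one per run) detecting binding. Scanned fluorescence was regression-normalized.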

[2] = system: LXRa:RXRa (NR concentration 270 nM, RXRa partner concentration 90 nM)
Outline: as §1

[3] = system: LXRa homodimer (NR concentration 270 nM)
Outline: as §1

[4] = system: LXRb:RXRa (NR concentration 270 nM, RXRa partner concentration 90 nM)
Outline: as §1

[5] = system: LXRb homodimer (NR concentration 270 nM)
Outline: as §1

[6] = system: PPARa:RXRa (NR concentration 270 nM, RXRa partner concentration 90 nM)
Outline: as §1

[7] = system: PPARg:RXRa (NR concentration 180 nM, RXRa partner concentration 90 nM)
Outline: as §1

[8] = system: PPARg:RXRa 270nM:90nM, anti-RXR (NR concentration 270 nM, RXRa partner concentration 90 nM)
Outline: as §1

[9] = system: PPARg:RXRa 30nM:10nM, anti-RXR (NR concentration 30 nM, RXRa partner concentration 10 nM)
Outline: as §1

[10] = system: PPARg:RXRa 90nM:30nM, anti-RXR (NR concentration 90 nM, RXRa partner concentration 30 nM)
Outline: as §1

[11] = system: PPARg:RXRa DBDmut IVT, anti-RXR (DBD mutation: RXRa K156A/R161A, NR concentration 270 nM, RXRa partner concentration 90 nM)
Outline: as §1

[12] = system: PPARg:RXRa IVT, anti-PPARg (NR concentration 270 nM, RXRa partner concentration 90 nM)
Outline: as §1

[13] = system: PPARg DBDmut:RXRa IVT, anti-PPARg (DBD mutation: PPARg1 K132A/R137A, NR concentration 270 nM, RXRa partner concentration 90 nM)
Outline: as §1

[14] = system: PPARg DBDmut IVT, anti-PPARg (DBD mutation: PPARg1 K132A/R137A, NR concentration 270 nM)
Outline: as §1

[15] = system: PPARg homodimer (NR concentration 180 nM)
Outline: as §1

[16] = system: PXR:RXRa (NR concentration 270 nM, RXRa partner concentration 90 nM)
Outline: as §1

[17] = system: PXR homodimer (NR concentration 270 nM)
Outline: as §1

[18] = system: RARa:RXR (NR concentration 270 nM, RXRa partner concentration 90 nM)
Outline: as §1

[19] = system: RARa homodimer (NR concentration 270 nM)
Outline: as §1

[20] = system: RARb:RXRa (NR concentration 270 nM, RXRa partner concentration 90 nM)
Outline: as §1

| Sequence | PBM binding z-score [1] | PBM binding z-score [2] | PBM binding z-score [3] | PBM binding z-score [4] | PBM binding z-score [5] | PBM binding z-score [6] | PBM binding z-score [7] | PBM binding z-score [8] | PBM binding z-score [9] | PBM binding z-score [10] | PBM binding z-score [11] | PBM binding z-score [12] | PBM binding z-score [13] | PBM binding z-score [14] | PBM binding z-score [15] | PBM binding z-score [16] | PBM binding z-score [17] | PBM binding z-score [18] | PBM binding z-score [19] | PBM binding z-score [20] |
| --- | --- | --- | --- | --- | --- | --- | --- | --- | --- | --- | --- | --- | --- | --- | --- | --- | --- | --- | --- | --- |
| TCTTGTAGATCAGCAGGTCAAGAAAGCTGGCCAA | 1.17 | 1.55 | 0.209 | 1.59 | -0.222 | 2.5 | 0.457 | 2.37 | 2.48 | 2.59 | 1.57 | 1.61 | -0.677 | -0.699 | 0.129 | 1.6 | -0.4 | 2.18 | -0.58 | 2.01 |
| TGGCAAAGTTCAAAGGTAACGTAAGTATCCACAC | 7.23 | 6.17 | 4.18 | 4.49 | 1.25 | 5.55 | 6.74 | 7.1 | 4.38 | 6.02 | -0.0424 | 3.1 | 0.662 | 1.12 | 3.45 | 5.58 | 4.43 | 6.87 | 1.43 | 5.11 |
| CCTCAAAGTTCAACTAAGGTAACGTAAAGCACGC | 6.89 | 6.33 | 4.64 | 4.52 | 2.85 | 5.12 | 3.17 | 4.09 | 1.44 | 2.86 | 0.946 | 0.996 | 1.12 | 0.201 | 4.29 | 5.71 | 4.04 | 4.47 | 3.41 | 5.33 |
| TCAGGCAGGTGAAGGTAACTCAGGTACGCAGTCG | 0.263 | 1.12 | -0.208 | 0.558 | -0.936 | 0.851 | 0.226 | 1.2 | 2.13 | 1.73 | 1.55 | 1.14 | -0.774 | -0.917 | 0.554 | 0.0794 | -0.029 | 0.355 | -0.103 | 0.92 |
| ACTATTAATTGACTTAGGGCAACCGATACGACGC | 0.0871 | 0.356 | 1.02 | 0.353 | 1.25 | 0.0941 | 1.05 | 0.505 | 0.559 | 0.814 | 0.595 | 0.509 | 0.998 | 1.47 | 1.74 | 0.334 | 1.65 | 0.245 | 2.46 | 0.883 |
| ATTATTAGTTGAGACGAGGGCAACCGATAGGTTG | 1.13 | 0.675 | 1.08 | 0.406 | 0.941 | 0.603 | 0.713 | 0.504 | 0.68 | 0.781 | 0.469 | 1.43 | 1.76 | 1.3 | 1.77 | 1.72 | 1.69 | 1.4 | 2.49 | 1.48 |
| CGTCAAAGTTCAACTAAGGTATCGTAAAGCACGC | 7.21 | 6.22 | 4.37 | 4.24 | 2.23 | 5.15 | 4.83 | 5.57 | 2.02 | 4.5 | 0.0447 | 1.92 | 1.2 | 0.78 | 3.06 | 5.09 | 3.7 | 4.2 | 2.1 | 5.24 |
| CTCGAAAGGTCGTGCTCAGGTGAGTATCCCAAAC | 4.79 | 3.79 | 0.264 | 3.34 | 0.35 | 4.61 | 2.17 | 3.89 | 0.803 | 2.2 | 0.866 | 1.8 | 0.243 | -0.461 | 1.25 | 3.1 | 0.327 | 3.67 | -0.0794 | 3.83 |
| CAAACTAGGTCACGAAAGGCCAAAGTCGAATGAC | 5.15 | 6.02 | 1.03 | 4.03 | 0.629 | 5.58 | 9.27 | 7.42 | 5.71 | 7.41 | 8.35 | 9.09 | 5.28 | 3.96 | 2.99 | 4.77 | 0.402 | 3.68 | 0.983 | 4.56 |
| GCTGGTAGGTCAACTGATGGTCAGCTAAAGCTCG | 4.7 | 3.62 | 0.696 | 2.66 | 0.322 | 4.64 | 4.59 | 4.72 | 1.84 | 3.71 | 5.49 | 5.82 | 0.658 | 0.562 | 3.06 | 2.3 | -0.226 | 3.53 | 1.16 | 4.29 |
| GCATATAGGTAATACAAGGTGCAAGTCCGATTGT | -0.133 | -0.156 | -0.264 | -0.333 | -0.455 | 0.617 | 0.975 | 0.986 | 0.152 | 0.648 | 3.88 | 2.81 | 0.731 | 0.109 | 0.579 | -0.0713 | 0.191 | 0.538 | 0.49 | -0.282 |
| ATCTCTAGGTAATGTTCAGTGAAAGATCGATAGA | 0.347 | 0.554 | 0.048 | 0.107 | 1.09 | 0.239 | 0.489 | 0.323 | 0.558 | 0.276 | 2.57 | 1.63 | 1.27 | 1.25 | 0.598 | 0.381 | 0.219 | 0.543 | 0.802 | 0.148 |
| CTCGAAAGGTGGGTTGAGGTGAGTATACGGATAA | 0.825 | 0.397 | 0.00532 | 1.1 | 0.353 | 1.22 | 0.158 | 0.31 | -0.0559 | -0.00652 | 0.207 | 0.842 | 0.168 | 0.0199 | 0.652 | 1.01 | 0.754 | 1.22 | 0.749 | 0.866 |
| TCATATAGGTAAATGCTCGGTGAAAGTCCGATCT | 1.09 | 0.864 | 0.318 | 0.922 | -0.121 | 1.33 | 0.611 | 2.36 | 3.97 | 3.11 | 4.09 | 1.97 | 0.975 | 0.65 | 0.847 | 0.631 | 0.54 | 0.843 | 0.605 | 0.474 |

Reference: the supplement of paper PMC6555819
